This note sets out measurements from PubChem BioAssay (NCATS).

Inconclusive results are not listed. Active and inactive are the calls of the source. Calls come from the whole dose curve; as a rule, active = well fitted cell-killing curve with a large enough effect; inconclusive = small, poorly fitted or top-dose-only effect, or effect the other way; inactive = no such curve, though single readings can be large or run the other way. Starred links: 1 amine or outer side, 2 acyl side, 3 side chain; linkers in the order of their positions; H or OH if unused. Positions of bridges follow the written chain, without caps; N, C: chain ends. Non-standard residues stand in square brackets, D forms with d. Residues, ends and D or L forms follow the SMILES beside them. Chains are numbered I, II in the order given. *: point of attachment. Actinocin(9to1) = Cc1c2oc3c(C)ccc(C(=O)[*:1])c3nc-2c(C(=O)[*:2])c(N)c1=O; NMeV = CN[CH](C(=O)O)C(C)C; Cbz = O=C(OCc1ccccc1)*; Sar = CNCC(=O)O
Potency is the fitted concentration of half-maximal effect.

A short description of this test: Quantitative High-Throughput drug screen in 47 multiple myeloma cell lines against the NCATS MIPE library collection: KMS28BM_JCRB cell viability assay (AID 1919874). Note: nearly all actives have a fitted effect of over 35% in size. The note with it: CellTiter-Glo ATP, 48 h; series mostly up to 45.8 µM; viability, % of control: at the top concentration. Summed up:
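qHTS format: cells plated (500/well), pin-dosed with MIPE 4.0 compounds, kept 48 h at 37 °C. Readout was CellTiter-Glo luminescence, median RLU.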
As for `O=C(CCCCCCC(=O)Nc1cccnc1)NO`, the Potency is 4.18 µM (active).

For the compound `CC(N[C@H]1CCCC[C@H]1NC(=O)c1ccc(Cl)cc1)c1cccc2ccccc12` (some centres undefined), the Potency is 18.7 µM (active).

Turning to `Oc1ccc(-c2ccc(-c3cc(Nc4cccc(CNC5CC5)c4)n[nH]3)cc2)c(O)c1`, the Potency is 1.32 µM (active).

Consider `CC(C)C[C@@H](C=O)NC(=O)[C@H](CC(C)C)NC(=O)[C@H](CC(C)C)NC(=O)OCc1ccccc1` (Cbz-Leu-Leu-Leu-aldehyde), for which the Potency was 0.235 µM (active).

Turning to `Oc1ccc([C@@H]2Oc3ccc(O)cc3[C@@H]3CCC[C@@H]32)cc1`, the Potency is 14.8 µM (active).

As for `Nc1nc(=O)n([C@H]2C[C@H](O)[C@@H](CO)O2)cc1F`, the “viability, % of control” value was 125% (inactive).

For `Cc1c2oc3c(C)ccc(C(=O)NC4C(=O)NC(C(C)C)C(=O)N5CCCC5C(=O)N(C)CC(=O)N(C)C(C(C)C)C(=O)OC4C)c3nc-2c(C(=O)NC2C(=O)NC(C(C)C)C(=O)N3CCCC3C(=O)N(C)CC(=O)N(C)C(C(C)C)C(=O)OC2C)c(N)c1=O` (centres undefined) (I: TVP[Sar][NMeV] / II: TVP[Sar][NMeV]; ester I:1-I:C, II:1-II:C; linker I:N-II:N via Actinocin(9to1); configuration not given here), the “viability, % of control” value is 14.9% (inactive).

Regarding `C#Cc1cccc(Nc2ncnc3cc(OCCOC)c(OCCO)cc23)c1`, the Potency was 8.33 µM (active).

Take `CC(C)Oc1ccc(C(=O)N[C@H](CNC(=O)CN(C)C)Cc2ccc(-c3cn4cccc([C@H](C)O)c4n3)cc2)cc1Cl`: the Potency is 1.66 µM (active).

With `CCCCCCCCc1ccc(CCC(N)(CO)CO)cc1`, the Potency is 7.43 µM (active).

For the compound `O=C(O)CCCCCC(=O)NN=C1CCCC1`, the “viability, % of control” value is 118% (inactive).

On to `Cc1cnc(NC(=O)Nc2cc(Br)c(C)cc2OC[C@@H]2CNCCO2)cn1`, for which the Potency was 14.8 µM (active).

For the compound `NC1=N[C@H]2[C@H](CS[C@H]2CCCCC(=O)O)N1`, the “viability, % of control” value was 130% [at 23.2 µM] (inactive).

In the case of `O=c1ccn([C@@H]2O[C@H](CO)[C@H](O)[C@@H]2F)c(=O)[nH]1`, the “viability, % of control” value was 111% (inactive).

For `CN(C)CCN1C(=O)c2cccc3cc(N)cc(c23)C1=O`, the Potency is 16.6 µM (active).

Take `c1cc(CN2CCCNCCNCCCNCC2)ccc1CN1CCCNCCNCCCNCC1`: the “viability, % of control” value is 121% (inactive).

For the compound `CN(C)c1ccc(C(=O)NCCCCCCC(=O)NO)cc1`, the Potency was 0.526 µM (active).

Consider `NC(=NCCCCCCN=C(N)N=C(N)Nc1ccc(Cl)cc1)N=C(N)Nc1ccc(Cl)cc1`, for which the Potency is 18.7 µM (active).

Turning to `COc1cc(CCc2cc(NC(=O)c3ccc(N4C[C@@H](C)N[C@@H](C)C4)cc3)n[nH]2)cc(OC)c1`, the Potency is 16.6 µM (active).

Turning to `CC(C)c1cnn2c(NCc3ccccc3)cc(NCCCCCCN)nc12`, the Potency is 20.9 µM (active).

`CC(C)NC[C@@H](C(=O)N1CCN(c2ncnc3c2[C@H](C)C[C@H]3O)CC1)c1ccc(Cl)cc1`: the Potency is 2.96 µM (active).

With `NC(=O)N1CCC(CC(=O)N2CCC([C@H]3c4ncc(Br)cc4CCc4cc(Cl)cc(Br)c43)CC2)CC1`, the Potency is 20.9 µM (active).

For `Nc1nc(N)c2nc(-c3cccc(O)c3)c(-c3cccc(O)c3)nc2n1`, the Potency was 20.9 µM (active).

For `CCc1c(O)cc(O)c(C(=O)c2ccc(OCCN3CCOCC3)c(OC)c2)c1CC(=O)N(CCOC)CCOC`, the Potency is 1.32 µM (active).

Consider `CC(=O)SCC(Cc1ccccc1)C(=O)NCC(=O)OCc1ccccc1` (centres undefined), for which the Potency is 11.8 µM (active).

Turning to `COc1cccc2c1C(=O)c1c(O)c3c(c(O)c1C2=O)C[C@@](O)(C(=O)CO)C[C@@H]3O[C@H]1C[C@H](N)[C@@H](O)[C@H](C)O1`, the Potency is 0.418 µM (active).

Take `Nc1ccn(C2CO[C@H](CO)O2)c(=O)n1` (some centres undefined): the “viability, % of control” value is 106% (inactive).

`CCNC(=O)c1cc2c(-c3cc(OCCN4CCCC4)c(Cl)cc3Cl)nc(N)nc2s1`: the Potency is 1.32 µM (active).

With `COc1cc(C)c(Sc2cnc(NC(=O)c3ccc(CNC(C)C(C)(C)C)cc3)s2)cc1C(=O)N1CCN(C(C)=O)CC1` (centres undefined), the Potency is 13.2 µM (active).

On to `COc1cc(O)c2c(c1)C1OC1C[C@H](O)[C@H](O)C(=O)C=CC[C@H](C)OC2=O` (some centres undefined), for which the Potency is 3.72 µM (active).

`O=S(=O)(O)CCSSCCS(=O)(=O)O`: the “viability, % of control” value was 114% (inactive).

Take `CCCc1nc(C(C)(C)O)c(C(=O)O)n1Cc1ccc(-c2ccccc2-c2nn[nH]n2)cc1`: the “viability, % of control” value was 130% (inactive).

On to `C[C@H]1[C@@H](OC(=O)CCC(=O)O)O[C@@H]2O[C@@]3(C)CC[C@@H]4[C@H](C)CC[C@@H]1[C@@]24OO3`, for which the Potency was 14.8 µM (active).

For the compound `CN1C(C(=O)Nc2ccccn2)=C(O)c2sc(Cl)cc2S1(=O)=O`, the “viability, % of control” value is 116% (inactive).
